# The supplement of paper PMC3334620
# Over roughly 33,000 sequences, “E-score (-0.5 to 0.5)” has its median near -0.054; the highest 2% begin near 0.39. The sample as a whole holds a higher share of the highest values than the screen did.
# Target: Ylr278c (UniProt Q05854)
# Assay: PBM E-score (8-mer binding enrichment) (E-score (-0.5 to 0.5)); higher = stronger / more preferred TF binding
# Conditions: protein concentration: 200 nM; construct: GST-DNA-binding domain
# Outline: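 Universal all-10-mer Agilent arrays, fresh or stripped once, were converted to double-stranded form by primer extension. GST-tagged yeast transcription factors from PURExpress in vitro transcription/translation, full-length or DNA-binding domain only, were applied at about 100-200 nM and detected with fluorescent anti-GST. After masliner normalisation, the Universal PBM Analysis Suite scored each ungapped eight-base word together with its reverse complement by E-score.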
# Chain of UniProt Q05854 (Q05854 whole entry): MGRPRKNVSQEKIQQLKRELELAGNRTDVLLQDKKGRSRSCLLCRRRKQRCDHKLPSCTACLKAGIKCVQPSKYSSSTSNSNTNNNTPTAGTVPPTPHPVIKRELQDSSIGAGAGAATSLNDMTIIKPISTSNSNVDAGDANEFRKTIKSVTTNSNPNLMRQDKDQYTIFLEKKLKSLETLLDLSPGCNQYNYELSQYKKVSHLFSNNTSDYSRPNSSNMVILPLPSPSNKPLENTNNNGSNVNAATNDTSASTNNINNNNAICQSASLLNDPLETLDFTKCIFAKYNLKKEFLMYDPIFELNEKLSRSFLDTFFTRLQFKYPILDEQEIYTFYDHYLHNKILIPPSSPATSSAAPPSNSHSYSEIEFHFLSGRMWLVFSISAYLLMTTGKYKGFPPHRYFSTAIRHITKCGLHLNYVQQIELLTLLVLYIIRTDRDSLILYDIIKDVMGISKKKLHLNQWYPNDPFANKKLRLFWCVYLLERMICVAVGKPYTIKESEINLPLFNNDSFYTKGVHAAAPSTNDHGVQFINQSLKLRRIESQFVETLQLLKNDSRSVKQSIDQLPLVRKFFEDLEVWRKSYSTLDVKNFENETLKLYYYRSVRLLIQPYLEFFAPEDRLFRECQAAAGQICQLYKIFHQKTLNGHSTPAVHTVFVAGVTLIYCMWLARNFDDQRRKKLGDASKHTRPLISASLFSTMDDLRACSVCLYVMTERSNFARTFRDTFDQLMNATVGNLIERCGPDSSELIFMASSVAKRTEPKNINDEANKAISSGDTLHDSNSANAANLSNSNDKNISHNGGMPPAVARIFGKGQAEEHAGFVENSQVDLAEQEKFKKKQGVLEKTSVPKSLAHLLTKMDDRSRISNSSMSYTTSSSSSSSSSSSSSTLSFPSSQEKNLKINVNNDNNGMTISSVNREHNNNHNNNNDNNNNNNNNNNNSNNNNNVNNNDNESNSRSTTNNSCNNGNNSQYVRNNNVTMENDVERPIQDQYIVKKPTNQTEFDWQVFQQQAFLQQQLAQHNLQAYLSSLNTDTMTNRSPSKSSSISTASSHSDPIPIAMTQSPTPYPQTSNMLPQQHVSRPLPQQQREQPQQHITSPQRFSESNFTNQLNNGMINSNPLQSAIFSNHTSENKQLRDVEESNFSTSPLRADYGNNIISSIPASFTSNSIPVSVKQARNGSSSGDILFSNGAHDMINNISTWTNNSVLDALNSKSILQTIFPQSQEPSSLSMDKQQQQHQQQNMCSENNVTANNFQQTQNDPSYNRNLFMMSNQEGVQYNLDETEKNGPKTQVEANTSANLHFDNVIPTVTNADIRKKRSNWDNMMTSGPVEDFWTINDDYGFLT
row,Sequence,PBM E-score
1,CACTCCAC,-0.139
2,TCCGGACA,0.456
3,CATCTCCG,0.463
4,CAGGTTGG,-0.138
5,GTTCGGAA,0.403
6,ATGTCCCA,-0.0785
7,CATGCCGG,0.368
8,CTGAACTC,-0.141
9,CCCATGGC,-0.0499
10,CCGCACAC,0.0213
11,AGCAGGAT,-0.079
12,AATCCGGA,0.466
13,GCGGAGCC,0.394
14,ATTTGAGC,-0.102
15,ATGGAGAC,-0.103
16,CTCCGGCC,0.455
17,GAGGCTTA,-0.0425
18,CGTCCGAA,0.352
19,CGGAGCAC,0.391
20,ACCAGATA,-0.0605
21,GACTGCTA,-0.277
22,AACGGACC,0.251
23,ATAGACCG,0.0141
24,CGTATCCC,0.048
25,GCCGAAAA,0.359

row,Sequence,PBM E-score
1,TAAGAAAA,-0.0396
2,ACAAGACA,-0.0802
3,CTATCGGA,0.444
4,CACCATCA,-0.0978
5,ACGGATTA,0.205
6,ACGGAGTC,0.398
7,TCCTCAGA,0.0167
8,CAGCACCC,-0.0668
9,ACGCAGAA,-0.0444
10,CTCCGGAA,0.479
11,CACTTGCC,0.0403
12,AGCCGCAT,0.105
13,AGTTCATA,-0.0477
14,CGCTAGGC,-0.0311
15,AAGTCCTC,0.122
16,CCGGGAAA,0.354
17,CGGACCAC,0.293
18,GAAGAGAC,0.0662
19,CACCTCCA,0.0316
20,CGGAGACA,0.39
21,CGCGTGGC,-0.00486
22,ATCCGGAC,0.424
23,CTCCGTAC,0.358
24,AATTTTCC,0.358
25,CACTCCGA,0.454

row,Sequence,PBM E-score
1,GCGCAGCC,0.0388
2,CTATGCAG,-0.166
3,GGGAGTAA,0.0663
4,CTCGGATA,0.215
5,CCGTTGTC,0.233
6,AGTAGATG,-0.0703
7,AAATCTTA,-0.149
8,GACGGATA,0.249
9,ACGACACC,0.0263
10,TCATCGGA,0.408
11,CGCCATAG,-0.135
12,AGCAATCG,-0.0973
13,ACTCCGAA,0.484
14,ATACACAT,-0.212
15,CTGTCGGC,0.35
16,CGGAGGAG,0.417
17,ACTCAATA,-0.101
18,CCCAGGAG,-0.188
19,ACGTCCGA,0.346
20,CCGAGAAG,0.226
21,GATCCTGC,-0.00417
22,AGGCGGAC,0.386
23,TTCAGGAA,-0.0794
24,CTCCGTGC,0.416
25,GCGTCTTA,-0.209

row,Sequence,PBM E-score
1,GCGGACCC,0.354
2,ACTCTGGA,-0.117
3,CCGCTGCA,0.0719
4,CGGAGTTA,0.493
5,ACTGTCAG,-0.147
6,ACCGCCGC,0.235
7,CCAGTAGG,-0.101
8,AGGAGAAG,-0.151
9,ATCCGTAG,0.134
10,ACCTCTTA,0.176
11,CCTCCCTC,0.0572
12,CTCGGACC,0.365
13,CTACGGAG,0.398
14,TGGAGGAA,-0.131
15,GAAACTCA,-0.0472
16,CTCCGCCA,0.391
17,CGCCGGTA,0.352
18,CTCTCGGC,0.181
19,ATTCCGGA,0.46
20,GGGCAACA,0.0452
21,ACGGAAAC,0.278
22,CAATCCCG,0.368
23,GACGCACA,0.146
24,AAGGAGCA,-0.0618
25,CTTACCTC,-0.0434

row,Sequence,PBM E-score
1,CATTTCCA,-0.0597
2,AATTCTCT,-0.113
3,GCTCCAGA,-0.103
4,GATTATGA,-0.0204
5,ACGGAGCA,0.344
6,CAAGTATC,-0.152
7,ACCGCTAG,-0.19
8,GGGCTACA,-0.0376
9,ACGGAACC,0.213
10,ACGCTCTA,-0.183
11,AGGCGTAT,-0.308
12,ACCTAGAG,-0.141
13,GCGGTGAC,0.0764
14,GTCCGGAA,0.44
15,CCGATTCC,0.393
16,AACCGGAC,0.414
17,ACCCCGGA,0.445
18,AAATAGCC,-0.00231
19,AGTCGGAG,0.41
20,ACCAGTGC,-0.264
21,CTCTGACC,-0.148
22,AACATGAC,-0.0624
23,CCGGCCGG,0.461
24,GTCCGGAC,0.455
25,ACCGGAAT,0.389

row,Sequence,PBM E-score
1,CCGGAGGC,0.433
2,TCGGACGA,0.271
3,CAGTCTCA,-0.126
4,CGATTCCC,0.226
5,ATAGTGTA,-0.188
6,CCTCGGAC,0.374
7,AGGTCAAA,-0.237
8,CCGACGCG,0.394
9,CTGTCGGA,0.404
10,CGGGTAAA,0.156
11,GTCCAAGA,-0.185
12,ACGACAGA,-0.232
13,CTGGGTCC,0.0219
14,CATCGGAC,0.424
15,CAACGGCG,0.207
16,GGGCCGTA,0.0879
17,CAATCCGA,0.251
18,GCTAAGAA,-0.0627
19,AGGTCCAG,-0.113
20,AAACTTGC,-0.0141
21,CAGGATTC,-0.11
22,GTAAACAA,-0.0542
23,CCAGATGG,-0.0985
24,AGGAGGCC,-0.164
25,AAAAGCCT,-0.224

row,Sequence,PBM E-score
1,TCCCCGGA,0.435
2,ATCGAAAG,-0.0309
3,GAGTCGGA,0.387
4,TCCCTCAA,-0.106
5,CGCGGACA,0.345
6,CTTCCGCA,0.198
7,CGGAGACG,0.415
8,ACCGGCGT,0.3
9,GGGATCCC,0.325
10,AGAGCGGA,0.254
11,AAACCGGT,0.204
12,ACCGCGGA,0.407
13,ATCCGACA,0.382
14,AGGGGTTA,-0.171
15,AATTCCCA,-0.035
16,GAGCCGGA,0.407
17,GACCCAGC,-0.272
18,GATTCCCA,0.0255
19,GGCGCACA,0.145
20,CGGATGTC,0.4
21,ATCTCAGG,-0.0988
22,GACCCCGC,0.247
